Pf apPOL inh = Pf-apPOL inhibitors, biochemical, fluorescence. Plasmodium falciparum apicoplast DNA polymerase (apPOL). Recombinant Pf-apPOL, molecular beacon fluorescence, 1.5 h. inhibition, % at 10 µM. 210,000 tested, 0.25% active
mHTT-CaM PPI inh = mutant huntingtin-calmodulin interaction inhibitors – biochemical, AlphaScreen, primary screen | P42858 | AlphaScreen His-mHTT/GST-CaM binding, luminescence | inhibition, % at 15 µM | 190,000 tested, 3.6% active | AID 1671202, 2021;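 further: 0% = both proteins with DMSO and 100% = one protein alone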
* = called active by the depositor; . = no result given. The full list was thinned out, with hits kept by preference. No stated cut-off is given here; in the data, active means inhibition above about 50%; inactive means the rest.

SMILES	Pf apPOL inh	mHTT-CaM PPI inh
COC(CNc1ncnc(N)c1[N+](=O)[O-])OC	-5	0
C=CCOc1ccc(/C=C2/C(=N)N3C(SC)=NSC3=NC2=O)cc1OC	-9	2
CN(CC(=O)N1CCCC1)S(=O)(=O)c1ccc2[nH]c3c(c2c1)CCCC3	-1	1
COc1ccccc1CN1COc2ccc3c(c2C1)OC(=Cc1ccncc1)C3=O	-21	100*
CCCC1CCC2(CCCN2CCOC(=S)Nc2cccc(Cl)c2)CC1 (centres undefined)	-4	28
O=C(c1ccc(OCC2CCCN(C(=O)c3cccc(F)c3)C2)cc1)N1CCCC1 (centres undefined)	17	14
CC(C)(C)c1ccc(C(=O)Nc2ccc(S(=O)(=O)Nc3cc(Cl)cc(Cl)c3)cc2)cc1	-7	.
CCOCC(=O)N1CC2(COC(C)(C)OC2)C1	-2	-1
O=C(c1cc(Cl)ccc1Cl)N(CCc1cccs1)C1CC1	1	-26
CCn1ccnc1N1CCN(C(=O)c2cc(Cl)ccc2Cl)CC1	-1	-3
c1cc(-c2nn3c(C4CCCCC4)nnc3s2)ccn1	.	-3
CCOc1ccccc1NC(=O)N1CCCn2nc(-c3cccc(OC)c3)cc2C1	-5	35
CCN1CCN(c2ncc3c(n2)CCN(Cc2cccc(C)c2)C3)CC1	-2	79*
Cc1ccccc1-n1c(=O)n(CC(C)C)c(=O)c2c1ncn2Cc1ccc(F)cc1	-7	75*
CC1=Nc2ccccc2C1=Cc1c(O)n(-c2ccc(Cl)cc2)c(=O)[nH]c1=O	-2	15
O=c1cc(N2CCOCC2)[nH]n1-c1ccc([N+](=O)[O-])cc1	7	37
COc1ccc(OC)c(NC(=O)CCN2CCCC2)c1	-1	5
O=C1OC(/C=C/c2ccccc2)=NC/1=C\c1ccc(Br)cc1	-4	0
Cc1oc2c(c(C)cc3oc(=O)cc(-c4ccccc4)c32)c1C	4	-4
Cc1ccc(C(=O)N2CCC(c3nc4ccncc4n3CC(C)C)C2)cc1F (centres undefined)	4	13
COc1cccc(-c2nc(C3CCN(C(=O)c4cccc(N(C)C)c4)CC3)no2)c1	3	53*
CCNC(=O)C1CCN(c2nc3ccc(-c4ccc(OC)cc4)nc3s2)CC1	7	62*
Cc1cccc(OCC(=O)N2CCC3(CC2)NC(=O)N(Cc2ccc(F)cc2)C3=O)c1	-5	29
CCCNC(=O)c1cnc2c(c(C)nn2C)c1Nc1ccc(C)cc1	-2	4
COc1ccc(Cl)cc1NC(=O)N1CCN(c2ccc(-c3ccco3)nn2)CC1	15	64*
SMILES	Pf apPOL inh	mHTT-CaM PPI inh
CCC(=O)Nc1nc2ccccc2n1C	0	-7
NS(=O)(=O)c1ccc(CCNC(=O)CCCCCn2nnc3ccccc3c2=O)cc1	-3	18
O=C1C(=Cc2cccc([N+](=O)[O-])c2)Oc2cc(OC(=O)N3CCOCC3)ccc21	-5	5
COc1ccc(OC)c(CNc2sc3c(c2C(=O)Nc2cc(OC)ccc2OC)CCC3)c1	-16	66*
Cc1nc2c(C(=O)NCCc3ccccc3)cnn2c(C)c1Cc1ccc(F)cc1	-4	80*
O=C(CN(c1ccc([N+](=O)[O-])cc1)S(=O)(=O)c1ccccc1)Nc1cccc(F)c1	-8	39
COc1cc(OC)c(NC(=O)CN2N=NC3C(=O)N(c4ccc(Cl)cc4)C(=O)C32)cc1Cl (centres undefined)	2	46
COc1ccccc1C(=O)N1CCC(c2ccn3ncc(C(=O)N4CCCCC4)c3c2)CC1	0	7
CCOC(=O)CC[C@@H]1CC[C@]2(CCCN(Cc3cccs3)C2)O1	-6	94*
CC(=O)N(C1=C(N2CCCC2)C(=O)c2ccccc2C1=O)c1ccc(F)c(F)c1	-4	100*
COc1cc(OC)c2ccc(=O)oc2c1C(CC(=O)N1CCOCC1)c1ccc2c(c1)OCO2 (centres undefined)	-7	12
Cc1ccc(C2C=C(c3cccc(Br)c3)Nc3ncnn32)cc1 (centres undefined)	-8	14
O=C1NC(c2ccc(-c3ccc(F)cc3)o2)Nc2sc3c(c21)CCCC3 (centres undefined)	19	63*
Cc1nc2c(C(=O)NCCN(C)C)c[nH]n2c(=O)c1Cc1ccccc1F	3	18
Cc1cc([N+](=O)[O-])ccc1NCc1c[nH]c2ccccc12	2	69*
Nc1nc2ccccc2n1CCOc1ccc(Br)cc1	-2	73*
CCCSc1nnc2c(n1)OC(/C=C/c1ccco1)Nc1ccccc1-2 (centres undefined)	2	54*
Cc1ccccc1NC(=O)c1ccccc1Br	1	0
COc1ccc(-c2cc(C(F)(F)F)n3nc(C(=O)NC(C)C)c(Cl)c3n2)cc1OC	2	-2
CC1(C)Cc2c(sc3nc4n(c(=O)c23)CCS4)CO1	-1	1
CCSc1nnc2c(n1)OC(c1ccccc1OC)N(C(C)=O)c1ccccc1-2 (centres undefined)	5	14
COC(CNC(=O)c1ccc2c(c1)nc(C)n2-c1cccc(Cl)c1)OC	-4	9
Cc1ccc(C(=O)N2CC(C(=O)NCC3CC3)C(c3ccc(C)cc3)C2)cc1 (centres undefined)	-1	9
Cc1ccc(C)c(CNc2nc3ccncc3n(C(C)C)c2=O)c1	0	-5
CC(=O)c1cccc(NC(=O)CSc2ccc(-c3ccc(Br)cc3)nn2)c1	-2	0
SMILES	Pf apPOL inh	mHTT-CaM PPI inh
N#Cc1ccccc1Cn1c(-c2nonc2NC(=O)c2ccccc2)nc2ccccc21	-1	11
O=C1OC(c2ccc(Cl)cc2Cl)=N/C1=C\c1ccco1	-10	4
Cc1c(C(=O)NCc2ccccn2)oc2ccc(S(=O)(=O)N3CCCCC3)cc12	-10	58*
COc1ccc(OCC(=O)N2CCc3c(c(C(=O)NCc4cccc(C)c4)nn3C)C2)cc1	-6	70*
Cc1cccc(-n2ccnc2SCC(=O)Nc2ccc(Cl)c(Cl)c2)c1C	-7	95*
O=C1C(=Cc2cc3cc(Br)ccc3o2)Oc2c1ccc(O)c2CN1CCCC1	-4	-6
O=C1NC(=O)N(c2ccccc2F)C(=O)/C1=C/c1cn(CC(=O)N2CCCC2)c2ccccc12	-1	75*
Cc1ccc(N2CCC(C(=O)NCC3CCCO3)C2=O)cc1Cl (centres undefined)	-4	-3
O=C(Nc1ccc2c(c1)OCCO2)C1CCN(c2cncnc2N2CCCCC2)CC1	2	28
Cc1ccnc2c([N+](=O)[O-])cccc12	-2	-4
Nc1ccc(Cc2ccc(N)c(O)c2)cc1O	60*	87*
O=C(Cn1c(-c2ccccc2Cl)nc2ccccc2c1=O)Nc1ccc(F)c(Cl)c1	-4	100*
COc1cccc(CN2CCc3nc(Nc4ccc5c(c4)OCCO5)ncc3C2)c1OC	1	44

Screening results from PubChem.
